In PubChem BioAssay (NCATS):
Results filed as inconclusive are left out. Unmarked numbers belong to inactive results. Calls of active or inactive are those of the source. The call rests on the fitted dose curve; in most records, active means well fitted inhibition curve with a large enough effect; inconclusive means small, poorly fitted or top-dose-only effect; inactive means no such curve, though single readings can be large or run the other way.

test: Primary qHTS for inhibitors of nuclear receptor binding SET domain protein 2 (NSD2) in an RCH-ACV wild type WT cells (2C) (AID 1645877); settings: RCH-ACV (leukaemia line) NSD2 WT (2C) viability, CellTiter-Glo, 72 h; series mostly up to 44.9 µM; activity change, negative = cell killing: at the top concentration; further: nearly all actives have a fitted effect of over 70% in size
On the % scale 0 is the no-effect control and ±100 the full control effect.

| SMILES | activity change, negative = cell killing | outcome |
| --- | --- | --- |
| CC(C)[C@@H](C(=O)O)N1Cc2c(cc(O)c3c2O[C@]2(C3)[C@H](C)CCC3C(C)(C)[C@H](O)[C@H](O)C[C@@]32C)C1=O (stereo partly specified) | -4.39% [at 17.3 µM] | – |
| Cc1cc(CO)c(O)c(C(=O)CC2CC(=O)NC(=O)C2)c1 | -4.07% | – |
| C=C(COC(=O)C(C)C)C1Oc2cc(C(C)=O)ccc2C1OC(=O)C(C)C (stereo unspecified) | -4.21% | – |
| C[C@@H]1CC[C@]2(C(=O)O)CC[C@]3(C)C(=CCC4[C@@]5(C)C[C@@H](O)[C@H](O)[C@@](C)(CO)C5CC[C@]43C)C2[C@H]1C (stereo partly specified) | -3.7% [at 17.3 µM] | – |
| CC(C)=CCC[C@](C)(O[C@@H]1O[C@H](CO)[C@@H](O)[C@H](O)[C@H]1O)[C@H]1CC[C@]2(C)[C@@H]1[C@H](O)CC1[C@@]3(C)CC[C@H](O)C(C)(C)C3[C@@H](O[C@@H]3O[C@H](CO)[C@@H](O)[C@H](O)[C@H]3O[C@@H]3O[C@@H](C)[C@H](O)[C@@H](O)[C@H]3O)C[C@]12C (stereo partly specified) | -9.19% [at 9.23 µM] | – |
| C[C@@H]1O[C@@H](OC2C(CO)OC(OCC3OC(OC(=O)[C@]45CCC(C)(C)CC4C4=CCC6[C@@]7(C)CC[C@@H](O)[C@](C)(C(=O)O)C7CC[C@@]6(C)[C@]4(C)CC5)C(O)C(O)C3O)C(O)C2O)[C@H](O)[C@H](O)[C@H]1O (stereo partly specified) | – | inactive [at 9.23 µM] |
